Data from PubChem BioAssay (NCI).
About 79,000 compounds went through this panel and 15% of them were active in at least one assay; those are over-represented in the sample as a whole. Values without a mark were called inactive. Activity calls are given as the source filed them. Cut-off read from the data, not from the text of the source: active = growth inhibition above about 70%; inactive = the rest.

What was measured:
[1] = NCI Yeast Anticancer Drug Screen. Data for the rad50 strain (AID 155);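 note: 0% = growth of vehicle-only cultures of the same strain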; details: S. cerevisiae rad50 strain growth inhibition; at 50.0 µM; stronger effect = higher value
Method in brief: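 Relative growth inhibition (compound vs vehicle) was measured in yeast with a defined repair-gene alteration.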

[2] = NCI Yeast Anticancer Drug Screen. Data for the mec2-1 strain (AID 157); details: S. cerevisiae mec2-1 strain, at 50.0 µM, stronger effect = higher value
Method in brief: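 Mutant yeast (mec2-1) grown with compound; growth inhibition relative to vehicle control reported.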

[3] = NCI Yeast Anticancer Drug Screen. Data for the sgs1 mgt1 strain (AID 161);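 note: 0% = growth of cultures given vehicle only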; details: S. cerevisiae sgs1 mgt1 strain, at 50.0 µM, stronger effect = higher value
Method in brief: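 Yeast cells carrying a defined DNA-repair defect were exposed to test compounds. Growth inhibition was measured relative to vehicle-treated controls.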

[4] = NCI Yeast Anticancer Drug Screen. Data for the cln2 rad14 strain (AID 165);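 note: 0% = growth equal to vehicle treated cultures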; details: S. cerevisiae cln2 rad14 strain, at 50.0 µM, stronger effect = higher value
Method in brief: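 Readout is yeast growth inhibition versus vehicle-treated controls, using a strain with cln2 and rad14 alterations exposed to compound.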

[5] = NCI Yeast Anticancer Drug Screen. Data for the bub3 strain (AID 167); details: S. cerevisiae bub3 mutant strain, at 50.0 µM, stronger effect = higher value
Method in brief: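 Screening used yeast with an engineered genetic alteration affecting cell cycle control. Compound-exposed cultures were compared with vehicle cultures, and reduced growth was taken as inhibition.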

[6] = NCI Yeast Anticancer Drug Screen. Data for the mlh1 rad18 strain (AID 175); details: S. cerevisiae mlh1 rad18 strain growth inhibition; at 50.0 µM; stronger effect = higher value
Method in brief: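 Genetically defined yeast (DNA repair-deficient) exposed to compounds; growth inhibition determined relative to vehicle.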

Compound | growth inhibition [1] [%] | growth inhibition [2] [%] | growth inhibition [3] | growth inhibition [4] [%] | growth inhibition [5] [%] | growth inhibition [6]
NCC=C1C2CC3CC(C2)CC1C3 | 1.9 | -7.25 | 1.4% | -26.4 | -13.7 | 12.6%
O=[N+]([O-])C(CO)(CO)c1ccccc1 | 25.3 | 2.4 | 6% | 18.8 | 3.55 | 15.7%
c1cc2c3c(c1)CCC3CCC2 (configuration not stated) | -50.1 | -48 | -50.9% | 12.8 | -35 | -4.85%
COc1cc(C)cc2c(-c3c(O)cc(O)c4c3CC(C)N[C@H]4C)cc(-c3cc(-c4c(O)cc(O)c5c4CC(C)N[C@H]5C)c4cc(C)cc(OC)c4c3O)c(O)c12 (some centres not stated) | 15.2 | -20.4 | 7.9% | 18.9 | -13.9 | 16.5%
CC(C)/C(Cl)=N/OC(=O)Nc1ccc(Br)cc1 | 34.6 | 47.5 | 90.5% (active) | 24.1 | 69.3 | 81.8% (active)
CCOC(=O)C(C)C1CCCc2c(C)ccc(C)c21 (configuration not stated) | -8.25 | 9.6 | 1.25% | -1.8 | 8.5 | 2.7%
CCOC(=O)/C(C#N)=C/c1ccc(Cl)cc1 | -5.3 | -11.7 | -13.1% | 0.85 | -34.4 | -0.65%
C(=N/Nc1ccncc1)/c1ccc2ccccc2n1 | -1.8 | -22.6 | -11.4% | -26.9 | -7.65 | 4.05%
CCCCCC(C#N)CCC(C)=O (configuration not stated) | -6.7 | -9.15 | -9.3% | -6.2 | -0.95 | -10%
CC1(C)C(O)C(C)(C)C1O (configuration not stated) | 17.1 | -17.6 | 7.8% | 6.95 | 11.2 | 10.2%
C=C1C(=O)OC2(CCCCC)CCCCC12 (configuration not stated) | 1.95 | 4.1 | -11.2% | -9.9 | 0.5 | -10.5%
Nc1nc(N)c(N=Nc2ccc([N+](=O)[O-])cc2)c(=O)[nH]1 | -0.9 | -16.9 | -12% | 9 | 0.7 | -3.9%
ON=C1CCCCC1 | 37.9 | 7.45 | -1.45% | -27.9 | -3.15 | 25.1%
Nc1ccc(S(=O)(=O)NCCS(=O)(=O)O)cc1 | 3.45 | 4.25 | -36.8% | -29.3 | -16.2 | -3.75%
[O-]c1n[n+](Cc2ccc(Br)cc2)no1 | 6.95 | 15.2 | -4% | 1.2 | 18.4 | 28.3%
N#CC(C#N)=C(N)/C(C#N)=C/c1ccc2[nH]ccc2c1 | -11 | 6.95 | -29.2% | -24.9 | -26.6 | -24.1%
CCOC(=O)C(Cc1ccccc1)Nc1c(Cl)c(=O)oc2ccc(C)cc12 (configuration not stated) | 18.6 | -3.2 | 32.7% | 26.9 | -16.4 | 19.6%
CCCCCCCCCCCCCCCCCCCCCC(=O)O | -16.1 | -21.4 | -21.1% | -28.3 | -2.15 | -18.1%
O=C(O)C1CC=CCC1C(=O)O (configuration not stated) | 8.5 | -7.45 | -12.4% | -45.9 | 1.4 | 9.95%
O=C1N(O)C2(C=CCCC2)/C(=N/O)C12CCCCC2 (configuration not stated) | -8.5 | -2.3 | -0.9% | 11.4 | 11.4 | 12.1%
Cn1c(=O)c2[nH]c(Br)nc2n(C)c1=O | -12 | -13.4 | 5.4% | -4.25 | 13.3 | -12.2%

Compound | growth inhibition [1] [%] | growth inhibition [2] [%] | growth inhibition [3] | growth inhibition [4] [%] | growth inhibition [5] [%] | growth inhibition [6]
CC(=O)OC1CC(OC(C)=O)C(OC(C)=O)C(C)O1 (configuration not stated) | 1.15 | 17.9 | 4.7% | -15.7 | -1.85 | 5.45%
CC1CC(C)OC(c2ccco2)O1 (configuration not stated) | 2.4 | -20.6 | -11.9% | -37.6 | -15.1 | 16.2%
CCCCNc1nc2ccccc2c2c1ncn2CC(C)C | -7.4 | 34.5 | 14.1% | 23.5 | 46.5 | 30.3%
ICC1OCOC2C(CI)OCOC12 (configuration not stated) | 5.1 | 1.3 | -5.3% | -1.8 | 4.75 | 9.5%
C1=Nc2ccccc2/C1=C/c1cccs1 | 35.5 | 37 | 12.1% | -47.4 | 13 | 48.8%
CC(=O)ON1CCC=NC1 | 19.7 | 10.3 | -20.4% | 8.05 | 3.95 | -6.75%
N#CSCC(Cl)=CCl (mixture of isomers) | 2.95 | 0.95 | -4.4% | 12.5 | 0.5 | -19.6%
OC1CC2c3ccccc3C1c1cccc[n+]12 (configuration not stated) | 16.2 | -9.85 | -4.1% | -38.7 | 4.65 | 14.7%
CCOC(=O)/C(=C/c1cc(OC)ccc1OC)P(=O)(OCC)OCC | 6.05 | -12.9 | -17.6% | -25.1 | 4.65 | -0.9%
CCOC(=O)CC1NC(=O)CNC1=O (configuration not stated) | -9.2 | 2.1 | 5.3% | -5 | -1.65 | -13.2%
CCCCOC(=O)C1C(c2ccc(Cl)cc2)NC(c2ccc(Cl)cc2)C(C(=O)OCCCC)S1(=O)=O (configuration not stated) | -28.2 | -15.1 | -14.5% | -1.4 | -2.35 | -45.2%
COc1ccc2c3c(c4ccccc4c2c1)C(=O)OC3=O | 27.8 | 11.2 | 16.7% | 18.6 | 21.8 | 19.2%
CNC(CC(=O)O)C(=O)O (configuration not stated) | -0.4 | -3.95 | -14.6% | -15.1 | 2.5 | -3.05%
Cc1ccc2c(=O)cc(-c3cccc(F)c3)[nH]c2n1 | -4.9 | -0.9 | -11% | 23.9 | -6.25 | -16.4%
CC1=NN(c2ccc([N+](=O)[O-])cc2)C(=O)C1 | 25.6 | 0.25 | 22.6% | 6.1 | 25.6 | 36.9%
CC1(C)OC(=O)N=C1c1cccc(Cl)c1 | -12.3 | -17.8 | -15.9% | -5.9 | 4.25 | -3.7%
Ic1ccc(-c2ccccc2)cc1 | -2.95 | -7.7 | 12.1% | -57.7 | 34 | 29.7%
CC(=O)N1C(NN(C)C)CCN1c1ccccc1 (configuration not stated) | 36 | -28.9 | 13.6% | -4.75 | -22.5 | 2.95%
CCOC(=O)C1=C(C)NC(C)=C(C(=O)OCC)C1c1c(C)noc1C | 19.6 | 18.6 | 60.7% | 19.3 | 6.95 | 61.4%
COc1ccc(C=Nc2ccc(Cl)cc2)cc1 | -11.5 | -25.2 | 4.45% | -18.7 | 2.55 | 3.55%
C/C(=N/NS(=O)(=O)c1ccc(N)cc1)c1ccccc1 | 9.9 | -14.8 | 1.45% | 15.6 | -41.4 | -17.8%
